Consider 14 compounds from PubChem BioAssay (NCI).

Experiment in all cases: NCI-60 one-dose screen, 48 h (100 = growth as untreated, 0 = no growth, -100 = all killed)
Common to all, as to conditions: 10 µM

Experiment [1] relates to NCI-H23 lung.
Experiment [2] deals with NCI-H226 lung.
Experiment [3] relates to NCI-H322M lung.
Experiment [4] has as its system HOP-62 NSCLC.
For experiment [5], the system named is NCI-H460 lung.
Experiment [6] deals with HOP-92 NSCLC.
In experiment [7] the test system is NCI-H522 lung.
Experiment [8] relates to A549/ATCC NSCLC.
Experiment [9] deals with 786-0 renal.
For experiment [10], the system named is COLO 205 colon.

Compounds without any hit were thinned out: in the full panel of roughly 83,000, 20% have a hit.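 The endpoint reported here, percent growth, reads 100 for growth as untreated, 0 for no net growth and -100 for all cells dead.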 A number with no mark means an inactive call. Active and inactive are the calls of the source. Rule for the calls: active = growth percent below 10; inactive = the rest.

For the compound `C=CCn1c(C)nc2cc(Nc3nc(Nc4ccc5nc(C)n(CC=C)c5c4)c4ccccc4n3)ccc21`, the growth in experiment [1] was -69.2% (active); in [2] it was -47.1% (active); in experiment [3], -92.2% (active); in experiment [4], -99.5% (active); in experiment [5], -84.2% (active); in experiment [6], -79% (active). For the same compound, the growth is -94.8% (active) in [7], -67.1% (active) in experiment [8], -70.6% (active) in experiment [9] and -100% (active) in experiment [10].
For the compound `COc1ccc(-c2nc(-c3nc4ccc(C)cc4[nH]3)c3ccccn23)cc1`, the growth in [1] was 69.3%; in experiment [2], 57.9%; in [3] it was 50.3%; in experiment [4], 52%; in experiment [5], 52.1%; in [6], -2.51% (active). Besides, the growth in experiment [7] is 38.8%; in experiment [8], 24.2%; in [9], 78.3%; in [10], 61.1%.
Regarding `Oc1cc(O)c(Br)cc1Br`, the growth is 110% in [1]; 103% in experiment [2]; 91.8% in [3]; 105% in experiment [4]; 108% in [5]; 85.4% in experiment [6]. The growth in experiment [7] is 88.8%; in [8], 98.9%; in [9], 93.1%; in [10], 101%.
Regarding `COc1cc2nc(Sc3sc(N)nc3C)n(-c3ccc(Oc4ccccc4)cc3)c(=O)c2cc1OC`, the growth in [1] is 90.6%; in experiment [2], 89.7%; in experiment [3], 123%; in [4] it was 110%; in experiment [5], 99.5%; in experiment [6], 79.5%. In addition, the growth in experiment [7] is 83.7%; in experiment [8], 83.3%; in [9] it was 80%; in experiment [10], 76%.
Turning to `N#CCC1CCCC1`, the growth is 115% in [1]; 107% in experiment [2]; 111% in [3]; 92.7% in experiment [4]; 105% in [5]; 80% in [6]. For the same compound, the growth in experiment [7] was 109%; in experiment [8], 101%; in [9] it was 96.3%; in experiment [10] it was 109%.
Turning to `CCCCCCCOc1cccc(/C=C2/C(=O)N=C3SCCCN32)c1`, the growth was 70.7% in [1]; 64.5% in experiment [2]; 89.1% in [3]; 85.7% in experiment [4]; 82% in experiment [5]; 62.8% in [6]. In addition, the growth in [7] was 23.6%; in [8] it was 94.9%; in experiment [9], 80.4%; in experiment [10] it was 81.2%.
Take `O=C1/C(=C/c2ccc(O)cc2)CSc2ccc(Cl)cc21`: the growth was 91.3% in [1]; 82.2% in experiment [2]; 92.3% in [3]; 90.9% in experiment [4]; 96.5% in [5]; 75.6% in experiment [6]. The growth in experiment [7] is -26.2% (active); in experiment [8] it was 86.7%; in experiment [9] it was 85.5%; in experiment [10], 108%.
Consider `CC(=O)OC1Oc2ccccc2-c2oc(=O)c(-c3ccc(F)cc3)cc21` (stereo not given), for which the growth is 92.5% in experiment [1]; 91.9% in experiment [2]; 107% in [3]; 101% in [4]; 94.4% in experiment [5]; 112% in [6]. For the same compound, the growth in experiment [7] is 42.5%; in experiment [8], 57.8%; in experiment [9], 95.4%; in [10], 108%.
Take `CCOC(=O)CNC(=O)Nc1ccc(Oc2ccc(NC(=O)NCC(=O)OCC)cc2)cc1`: the growth in experiment [1] was 104%; in experiment [2], 98.8%; in [3] it was 96.3%; in experiment [4], 96.1%; in [5], 101%; in [6], 92.2%. The growth in experiment [7] is 96.2%; in experiment [8] it was 90.6%; in [9], 105%; in experiment [10], 105%.
Turning to `COc1ccc(-c2cc(/C=C3\C(=O)Nc4cc(Cl)ccc43)[nH]n2)cc1OC`, the growth in experiment [1] is 92.9%; in experiment [2], 80.8%; in experiment [3], 89.8%; in [4], 75%; in [5], 62.9%; in experiment [6], 81.7%. Further, the growth was 46% in experiment [7], 75.7% in [8], 105% in [9] and 79.4% in experiment [10].
As to `COc1ccc(-n2nnc3c(sc4ccccc43)c2=O)cc1`, the growth in experiment [1] is 68.5%; in experiment [2], 24.7%; in [3] it was 37.7%; in [4] it was -8.23% (active); in experiment [5], -18.2% (active); in experiment [6] it was -4.08% (active). The growth in experiment [7] is 56.6%; in experiment [8], 10.8%; in experiment [9], 21.4%; in [10] it was 80.7%.
In the case of `Cc1ccc([P+](Cc2ccc([N+](=O)[O-])cc2)(c2ccc(C)cc2)c2ccc(C)cc2)cc1`, the growth in experiment [1] is 41%; in experiment [2] it was 80.6%; in experiment [3], 69.3%; in [4], 70.8%; in experiment [5] it was 60.5%; in experiment [6] it was -19.6% (active). In addition, the growth in experiment [7] was 0.971% (active); in [8], 81%; in experiment [9], 82.4%; in [10], 7.68% (active).
For the compound `FC(F)(F)c1ccc(-c2ncc(-c3ccc(C(F)(F)F)cc3)c(NCc3cc(C(F)(F)F)cc(C(F)(F)F)c3)n2)cc1`, the growth was 39.3% in [1]; 46.7% in experiment [2]; 90.9% in experiment [3]; 62.6% in experiment [4]; 38.5% in [5]; -6.55% (active) in [6]. The growth is 43.3% in experiment [7], 65.7% in [8], 53.9% in experiment [9] and 74.9% in experiment [10].
Take `COc1ccccc1Cn1cc2c(c1-c1ccccc1)CCc1cnoc1-2`: the growth in [1] was 36.9%; in experiment [2], 59.9%; in [3], 35.1%; in [4], 34.7%; in [5] it was 10.7%; in [6], 53.1%. For the same compound, the growth is 42.1% in experiment [7], 46.6% in experiment [8], 33.5% in experiment [9] and 19.6% in [10].
